Experimental findings from PubChem BioAssay are described below.

Calls of active or inactive are those of the source.

The nature of test [1]: anti-His antibody binders, primary screen, artefact control for SMM control protein annotation, biochemical, small-molecule microarray, 635 nm fluorescence (AID 1128).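 Also: score merges feature fluorescence with signal-to-noise for each printed compound spot.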 The conditions noted are these: anti-His Alexa647 antibody binding, higher = more signal.
The subject of test [2] is Human papillomavirus type 1a E7 protein (residues 1-88). As to the kind of experiment: HPV1a E7 small-molecule binders, primary screen, biochemical, small-molecule microarray, residues 1-88, 635 nm (AID 1129). The conditions noted are these: small-molecule microarray binding, fluorescence 635 nm; higher = more signal.
Test [3] has as its target Focal adhesion kinase 1 (Homo sapiens) (UniProt Q05397). As to the kind of experiment: small-molecule microarray binders of FAK, primary screen, biochemical, 635/667 nm fluorescence, BSA, DTT (AID 1130).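 Also: composite of spot emission at 667 nm and signal to noise over triplicate slides.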 The note with it: PTK2 binding, 635 nm fluorescence, higher = more signal.
The subject of test [4] is Fibrinogen (Alexa647-labelled). As to the kind of experiment: fibrinogen binders on compound microarrays, profiling panel, artefact control for SMM control-protein annotation, biochemical, small-molecule microarray, 635/667 nm fluorescence (AID 1131).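 Also: z-score merges 667 nm fluorescence with per-spot signal-to-noise over triplicate slides.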 The conditions noted are these: fibrinogen-A647 binding fluorescence, higher = more signal.
The target of test [5] is Follistatin (Homo sapiens) (UniProt P19883). As to the kind of experiment: follistatin binders on small-molecule microarrays, primary screen, biochemical, small-molecule microarray, 635/667 nm fluorescence (AID 1132). The note with it: FST binding, 635 nm fluorescence, higher = more signal.
The target in test [6] is Fibroblast growth factor 2 (Homo sapiens) (UniProt P09038). As to the kind of experiment: FGF2 binders on small-molecule microarrays, primary screen, biochemical, small-molecule microarray, 635/667 nm fluorescence (AID 1133). The note with it: small-molecule microarray binding, FGF2, fluorescence 635/667; higher = more signal.
Test [7] is described as follows: mitochondrial membrane potential change in A549 cells, profiling panel, cell-based, JC-1 fluorescence, basal, 24 h, 100 nL (AID 1138).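 Also: A549 lung adenocarcinoma cells under basal conditions with no added stimulus; test concentration not given here.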 The conditions noted are these: higher = more signal.
A further test concerns Lefty1. As to the kind of experiment: Lefty1 binders on small-molecule microarrays, primary screen, biochemical, small-molecule microarray, 635/667 nm fluorescence (AID 1139). The conditions noted are these: small-molecule microarray binding, fluorescence 635/667; higher = more signal.
Test [8] relates to wheat germ agglutinin (Triticum aestivum), Alexa647-labelled. The test can be described thus: wheat germ agglutinin binders on compound microarrays, profiling panel, artefact control for SMM control-protein annotation, biochemical, small-molecule microarray, 635/667 nm fluorescence (AID 1140).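 Also: score merges 667 nm feature emission with signal to noise over triplicate slides.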 The conditions noted are these: WGA-A647 binding, 635 nm fluorescence, higher = more signal.

In test [9] the target is Luciferin 4-monooxygenase (Photinus pyralis) (UniProt P08659). The test can be described thus: firefly luciferase enzyme inhibitors, primary screen, biochemical, luminescence, purified enzyme, 2006 set (AID 1141).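 Also: cell-free assay with purified firefly luciferase at 100 ng per well in PBS; test concentration not given here.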 The conditions noted are these: SteadyGlo luminescence, 30 min, higher = more signal, called active from +8 up or from −8 down.
Luciferin 4-monooxygenase (Photinus pyralis), sequence (P08659 whole entry, looked up): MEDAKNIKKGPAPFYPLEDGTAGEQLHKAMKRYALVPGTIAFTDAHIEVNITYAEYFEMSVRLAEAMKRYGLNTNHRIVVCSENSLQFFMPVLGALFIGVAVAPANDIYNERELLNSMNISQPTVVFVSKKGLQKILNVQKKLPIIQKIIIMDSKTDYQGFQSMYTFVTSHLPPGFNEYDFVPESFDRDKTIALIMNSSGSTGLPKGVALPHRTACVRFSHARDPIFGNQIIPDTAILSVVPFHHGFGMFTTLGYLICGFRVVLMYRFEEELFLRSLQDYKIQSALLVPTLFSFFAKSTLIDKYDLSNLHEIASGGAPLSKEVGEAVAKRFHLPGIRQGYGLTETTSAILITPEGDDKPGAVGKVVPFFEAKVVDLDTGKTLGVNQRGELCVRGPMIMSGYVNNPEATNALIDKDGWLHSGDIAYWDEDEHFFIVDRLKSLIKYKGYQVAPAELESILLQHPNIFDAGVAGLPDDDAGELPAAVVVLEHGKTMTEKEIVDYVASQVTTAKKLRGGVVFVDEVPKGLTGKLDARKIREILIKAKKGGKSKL

Follistatin (Homo sapiens), sequence (P19883 whole entry, looked up): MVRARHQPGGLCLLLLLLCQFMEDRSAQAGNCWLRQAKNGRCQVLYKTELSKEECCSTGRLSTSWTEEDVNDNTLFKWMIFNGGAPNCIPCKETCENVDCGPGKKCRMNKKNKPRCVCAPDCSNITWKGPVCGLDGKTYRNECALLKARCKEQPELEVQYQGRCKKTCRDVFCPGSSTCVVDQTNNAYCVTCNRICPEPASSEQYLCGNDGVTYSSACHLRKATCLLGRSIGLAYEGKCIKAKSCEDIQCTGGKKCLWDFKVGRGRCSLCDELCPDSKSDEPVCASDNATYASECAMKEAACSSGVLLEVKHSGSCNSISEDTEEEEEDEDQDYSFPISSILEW
Focal adhesion kinase 1 (Homo sapiens), sequence (Q05397 whole entry, looked up): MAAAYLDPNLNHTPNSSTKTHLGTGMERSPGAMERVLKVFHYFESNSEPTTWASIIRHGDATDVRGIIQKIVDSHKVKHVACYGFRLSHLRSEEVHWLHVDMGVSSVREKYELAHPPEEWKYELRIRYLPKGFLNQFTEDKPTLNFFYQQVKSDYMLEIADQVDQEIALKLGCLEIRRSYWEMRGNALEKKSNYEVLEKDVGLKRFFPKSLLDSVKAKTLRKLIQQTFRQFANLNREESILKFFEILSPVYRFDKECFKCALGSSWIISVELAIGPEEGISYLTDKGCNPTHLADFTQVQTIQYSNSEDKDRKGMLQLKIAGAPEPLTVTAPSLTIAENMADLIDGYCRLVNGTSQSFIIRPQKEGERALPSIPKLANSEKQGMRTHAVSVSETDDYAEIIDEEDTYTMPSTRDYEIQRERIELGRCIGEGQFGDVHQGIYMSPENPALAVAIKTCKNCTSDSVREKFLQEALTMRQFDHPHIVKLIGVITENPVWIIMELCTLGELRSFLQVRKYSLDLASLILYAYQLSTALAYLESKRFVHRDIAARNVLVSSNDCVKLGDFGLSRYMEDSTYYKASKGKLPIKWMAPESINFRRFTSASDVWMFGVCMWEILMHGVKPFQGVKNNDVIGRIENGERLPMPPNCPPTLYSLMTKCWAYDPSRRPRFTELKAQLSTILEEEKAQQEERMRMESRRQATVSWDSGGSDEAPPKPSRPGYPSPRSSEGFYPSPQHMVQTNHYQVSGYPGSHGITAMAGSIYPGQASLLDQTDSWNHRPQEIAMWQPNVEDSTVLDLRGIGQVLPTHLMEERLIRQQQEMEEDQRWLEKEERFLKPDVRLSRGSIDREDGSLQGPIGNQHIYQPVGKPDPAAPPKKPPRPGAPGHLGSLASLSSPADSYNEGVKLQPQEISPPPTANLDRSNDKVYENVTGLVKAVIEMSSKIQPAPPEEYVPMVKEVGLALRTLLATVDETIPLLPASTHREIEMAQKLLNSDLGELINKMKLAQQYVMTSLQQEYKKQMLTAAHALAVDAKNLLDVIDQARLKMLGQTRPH
Fibroblast growth factor 2 (Homo sapiens), sequence (P09038 whole entry, looked up): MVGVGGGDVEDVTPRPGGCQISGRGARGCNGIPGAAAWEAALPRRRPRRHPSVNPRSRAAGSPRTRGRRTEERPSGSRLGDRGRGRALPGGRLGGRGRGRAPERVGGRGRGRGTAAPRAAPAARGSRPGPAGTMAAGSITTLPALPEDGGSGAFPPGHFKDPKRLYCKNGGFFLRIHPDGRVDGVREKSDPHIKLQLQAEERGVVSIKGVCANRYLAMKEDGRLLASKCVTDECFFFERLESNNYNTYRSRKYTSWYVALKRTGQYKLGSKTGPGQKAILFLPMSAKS

On to `CN1C(=O)[C@@H]2[C@@H](CC(COc3ccccc3)=C([C@H](O)CCc3ccccc3)[C@@H]2CO)C1=O`, for which the composite z-score in test [1] is -0.203; in test [2], -0.438; in test [3], -0.147; in test [4], -0.163; in test [5] it was 0.009; in test [6] it was 0.364. For the same compound, the composite z-score was -0.0412 in the test on Lefty1 and 0.488 in test [8]. Besides, the z-score in test [7] was 2.02; in test [9] it was -1.4 (inactive).
On to `CN1C(=O)C2C(C1=O)C1C=C(CCCO)C2C(C2CC2)N1Cc1cc2c(cc1Br)OCO2` (stereo not given), for which the composite z-score in test [1] was determined as 2.92; in test [2], 0.788; in test [3] it was 0.481; in [4], 0.919; in [5], 0.4; in test [6], 0.0867. The composite z-score was 0.317 in the test on Lefty1 and 0.555 in test [8]. In addition, the z-score in test [7] is -0.401; in [9], -0.0255 (inactive).
For `CC(=O)NCCCC[C@@H]1NC(=O)[C@H]2C[C@@H](C(=O)NCCCCCNC(=O)CS)[C@@H](c3cccc(OCCO)c3)N2C1=O`, the composite z-score in test [1] worked out at 2.85; in test [2], 0.616; in test [3], 0.598; in test [4] it was 0.108; in test [5], 1.33; in test [6] it was 1.6. The composite z-score came to 0.157 in the test with Lefty1 and 0.29 in test [8]. Moreover, the z-score in test [7] is 0.0396; in [9], -1.36 (inactive).
Take `CN(C)CCCCCCNC(=O)[C@@H]1C[C@@H]2C(=O)N[C@@H](CCCCN)C(=O)N2[C@@H]1c1ccc(O)cc1`: the composite z-score in test [1] amounted to 2.6; in test [2] it was 1.33; in test [3], 3.73; in [4], 0.957; in [5], 1.54; in [6], 1.6. The composite z-score in the test on Lefty1 was determined as 1.66; in test [8], 1.73. Also, the z-score in test [7] is -0.742; in test [9] it was 0.307 (inactive).
On to `CCCCCN1CC=CC23O[C@@H]4C=CCOC(=O)[C@@H]4[C@H]2C(=O)N(CCO)[C@@H]3C1=O` (stereo not given in full), for which the composite z-score in test [1] is 1.58; in test [2], -0.22; in test [3], 0.0763; in [4] it was -1.05; in [5], -0.693; in test [6], -0.903. The composite z-score with Lefty1 was -0.306; in [8], -0.324. For the same compound, the z-score in test [7] is -0.222; in [9], 0.056 (inactive).
Regarding `COc1ccc(C#Cc2ccc3c(c2)[C@]2(C(=O)N3)[C@H](C(=O)N3CCCCCCC3)[C@H]3C(=O)O[C@H](c4ccccc4)[C@H](c4ccccc4)N3[C@@H]2c2ccc(O)cc2)cc1`, the composite z-score was found to be 1.21 in [1]; 1.21 in [2]; 0.127 in test [3]; 0.729 in test [4]; 1.31 in test [5]; 0.709 in [6]. Moreover, the composite z-score with Lefty1 turned out to be 0.942; in [8], 0.983. Moreover, the z-score is -0.316 in test [7] and 0.103 (inactive) in [9].
Consider `COCCOC(=O)N1C(=O)[C@@]2(c3ccccc31)[C@H](c1ccc(OCCO)cc1)N1[C@H](c3ccccc3)[C@H](c3ccccc3)OC(=O)[C@H]1[C@@H]2C(=O)N1CCCCCCC1`, for which the composite z-score in [1] came out at 3.91; in test [2], 1.37; in [3], 4.76; in test [4], 0.995; in [5] it was 1.55; in test [6] it was 1.99. Further, the composite z-score in the test on Lefty1 came out at 1.92; in [8] it was 1.76. The z-score was -1.75 in [7] and -0.659 (inactive) in test [9].
`C=C(COC)C(=O)CC[C@H](OC(=O)c1cccnc1)c1ccc(CO)o1`: the composite z-score in [1] is 0.784; in [2] it was 0.113; in test [3], -0.163; in test [4] it was 0.978; in test [5], 1.34; in test [6], 1.26. The figures for the composite z-score (in the test on Lefty1; in [8]) were 1.15 and 0.264, respectively. Besides, the z-score was -0.595 in [7] and -0.721 (inactive) in test [9].
Turning to `CC(C)[C@H]1NC(=O)[C@@]23C(=O)N[C@@H](Cc4ccccc4)C2[C@H](C)[C@@]2(C)O[C@H]2C3/C=C/CCC/C=C/CNC(=O)[C@H](Cc2ccccc2)NC1=O` (stereo not given in full), the composite z-score is 0.123 in test [1]; 0.369 in test [2]; 0.205 in test [3]; -0.684 in test [4]; 0.283 in [5]; -0.0659 in test [6]. In addition, the composite z-score is 1.03 with Lefty1 and -0.755 in [8]. In addition, the z-score in test [7] is -0.69; in test [9], -0.388 (inactive).
For `COc1cc(NN2C(C(O)c3ccc(I)cc3)C=CC3C(=O)N(c4ccccc4)C(=O)C32)cc(OC)c1OC` (stereo not given), the composite z-score was 2.4 in [1]; 1.24 in test [2]; 0.522 in [3]; 0.993 in [4]; 1.2 in test [5]; 0.562 in test [6]. For the same compound, the composite z-score turned out to be 0.52 in the test with Lefty1 and 1.39 in [8]. Besides, the z-score is 0.235 in [7] and -0.285 (inactive) in test [9].
On to `CCCC=C(CCC)[C@@H](NS(=O)(=O)c1cccc2cccnc12)c1ccc(-c2ccccc2)cc1`, for which the composite z-score came out at 0.187 in test [1]; 1.19 in test [2]; 0.638 in test [3]; 0.98 in [4]; 0.964 in test [5]; 0.512 in test [6]. The composite z-score in the test with Lefty1 was 1.11; in test [8], 0.745. Moreover, the z-score in [7] was 1.03; in test [9], 2.06 (inactive).
For the compound `COC(=O)[C@@]1(Cc2ccc(F)cc2)[C@H]2c3cc(C(=O)N4CCCC4)n(C)c3C[C@H]2CN1C(=O)c1ccccc1`, the composite z-score in test [1] is 2.46; in test [2], 1.23; in test [3], 0.746; in [4], 0.422; in test [5] it was 0.253; in test [6] it was -0.325. Moreover, the composite z-score was -0.983 in the test on Lefty1 and 0.0993 in test [8]. The z-score in [7] was 0.312; in [9] it was 0.745 (inactive).
For `COCCCNC(=O)[C@@]1(c2ccc([N+](=O)[O-])cc2)CC(=O)N(CC23CC4CC(CC(C4)C2)C3)[C@@H]1c1ccc(CO)cc1I`, the composite z-score in [1] is 1.77; in [2], 0.892; in test [3] it was 0.0865; in [4] it was 0.705; in [5], 1.16; in test [6], 0.614. Further, the composite z-score in the test with Lefty1 was -0.122; in test [8], 0.47. The z-score in test [7] was -0.189; in test [9], 0.482 (inactive).
On to `COc1ccc(NC(=O)O[C@H]2[C@@H]3OC(=O)[C@H](Cc4cccc(Br)c4)C/C=C/C[C@@H](Cc4cccc(Br)c4)C(=O)O[C@H]3[C@@H](OC)O[C@@H]2CO)cc1`, for which the composite z-score in test [1] was determined as 0.66; in test [2], 0.632; in test [3] it was 1.73; in test [4], 0.145; in test [5], 0.358; in [6] it was 0.293. Besides, the composite z-score in the test with Lefty1 worked out at 1.16; in [8], 0.464. The z-score in test [7] was 1.69; in [9], -1.29 (inactive).
On to `C=CCN1C(=O)[C@@]2(O[C@@H](CCO)[C@H]([Si](C)(C)c3ccc(OC)cc3)[C@H]2C)c2cc(N3CCOC3=O)ccc21`, for which the composite z-score in [1] was 2.38; in test [2], 1.15; in test [3], 0.246; in [4], 0.768; in test [5] it was -0.354; in test [6], -0.25. Also, the composite z-score was found to be 0.0949 with Lefty1 and 0.486 in test [8]. For the same compound, the z-score was -0.658 in test [7] and -1.03 (inactive) in test [9].
On to `COCC(=C=CC[C@@H](O)c1cccc(OCCO)c1)CCO`, for which the composite z-score in test [1] was -0.128; in test [2] it was -0.113; in test [3], -0.128; in test [4] it was 0.984; in test [5] it was 0.734; in test [6] it was 0.377. Moreover, the composite z-score in the test on Lefty1 was determined as 0.565; in [8], 1.1. Also, the values for the z-score in [7] and in test [9] were 0.293 and -1.31 (inactive), respectively.
Turning to `C=C(CCCC)C(=O)CC[C@H](OC(C)=O)c1ccc(OCCO)cc1`, the composite z-score in test [1] is 1.45; in test [2], -0.957; in test [3] it was 0.0145; in test [4] it was 0.431; in test [5], -0.243; in test [6] it was -0.271. In addition, the results for the composite z-score (in the test with Lefty1; in test [8]) were 0.108 and 0.359, respectively. Besides, the z-score in [7] is 0.208; in test [9] it was -0.66 (inactive).
